In PubChem BioAssay (NCATS):
A number with no mark means an inactive call. Results filed as inconclusive are left out. Activity calls are given as the source filed them. Unless noted, calls come from the whole dose curve; as a rule, active = well fitted curve in either direction with a large enough effect (not every such curve was filed as active); inconclusive = small, poorly fitted or top-dose-only effect, or another doubt; inactive = flat fitted curve, though single readings scatter.

Columns and labels:
[1] = AP1 Signaling Pathway (AID 357); settings: ME-180 AP-1-bla reporter, EGF-induced, beta-lactamase ratio, 5 h; at 17.2 µM (top of the series) unless noted; note: % is set by controls: 0 for no effect and ±100 for the full control effect
How it was run: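 Modulation of EGF-driven AP-1 transcription was assessed with a beta-lactamase reporter in ME-180 cells. Compound and EC50 EGF were co-incubated 5 hours at 37 °C before 2.5-hour CCF4 loading at room temperature and dual-emission reading.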

[2] = NFAT Signaling Pathway (AID 444); settings: Jurkat NFAT-bla M1, carbachol, beta-lactamase ratio, 5 h; at 17.2 µM (top of the series) unless noted;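 note: carbachol stimulus at about its EC50 of 1 µM final; % is set by controls: 0 for no effect and ±100 for the full control effect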
How it was run: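 Jurkat cells carrying an NFAT-driven β-lactamase reporter and co-transfected muscarinic M1 receptor were treated with compound plus carbachol (1 uM final, an EC50 level) for 5 h at 37 °C. CCF4 loading followed for 1 h at RT; 460/530 nm ratio gave %activity.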

[3] = Stat Signaling Pathway (AID 446); settings: ME-180 (cervical carcinoma) SIE beta-lactamase reporter, IL-6 stimulated, 5 h; at 17.2 µM (top of the series) unless noted;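 note: ME-180 cervical cancer cells given 40 pM IL-6 alongside compound; SIE-controlled beta-lactamase reporter measured as 460/530 nm FRET emission ratio; % is set by controls: 0 for no effect and ±100 for the full control effect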
How it was run: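 Normalization used AC90 stimulation (300 pM IL-6) and AC90 inhibition (125 nM pan-JAK inhibitor at 40 pM IL-6). The underlying signal is SIE-driven beta-lactamase in ME-180 cells after 5 h IL-6 exposure with compound.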

[4] = biological target: Glucocorticoid receptor (Homo sapiens) (UniProt P04150); test: GR-GFP Redistribution (AID 450;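 active = compounds whose dose series gives a full or clear partial fitted curve of increased nuclear translocation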; note: potency is the fitted concentration of half-maximal effect)
Chain of Glucocorticoid receptor (Homo sapiens) (P04150 whole entry, looked up): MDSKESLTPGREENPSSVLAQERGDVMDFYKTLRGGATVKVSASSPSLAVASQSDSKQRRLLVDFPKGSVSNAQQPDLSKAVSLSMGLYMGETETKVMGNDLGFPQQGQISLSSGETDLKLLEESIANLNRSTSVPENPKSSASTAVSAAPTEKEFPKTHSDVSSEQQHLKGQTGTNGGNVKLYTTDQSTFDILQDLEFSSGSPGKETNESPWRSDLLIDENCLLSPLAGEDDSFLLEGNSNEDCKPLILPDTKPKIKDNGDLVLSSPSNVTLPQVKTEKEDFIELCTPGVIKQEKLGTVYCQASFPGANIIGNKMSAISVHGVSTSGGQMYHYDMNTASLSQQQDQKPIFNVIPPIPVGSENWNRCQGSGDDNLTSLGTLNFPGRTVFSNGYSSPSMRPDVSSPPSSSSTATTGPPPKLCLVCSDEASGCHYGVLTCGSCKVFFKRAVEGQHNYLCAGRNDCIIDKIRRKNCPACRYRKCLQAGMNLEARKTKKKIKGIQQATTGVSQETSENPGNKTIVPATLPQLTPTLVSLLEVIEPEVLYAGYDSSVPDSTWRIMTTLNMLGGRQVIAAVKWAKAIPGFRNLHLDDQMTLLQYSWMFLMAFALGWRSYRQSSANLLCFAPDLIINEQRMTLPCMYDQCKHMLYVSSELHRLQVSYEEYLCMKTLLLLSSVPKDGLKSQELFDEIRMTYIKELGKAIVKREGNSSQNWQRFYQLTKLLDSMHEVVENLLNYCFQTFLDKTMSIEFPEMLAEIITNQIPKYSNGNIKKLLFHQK

Row | SMILES | activity change, negative = inhibition [1] [%] | activity change, negative = inhibition [2] | activity, negative = inhibition [3] [%] | Potency [4] [µM]
1 | CCc1nc2n[nH]c(N)c2c2c1CSC(C)(C)C2 | 1.67 | 14.6% | -13.2 | > 20.6
2 | COc1ccc(OC)c(N=C(C)C2=C(O)COC2=O)c1 | -4.74 | 0.486% | -3.94 | > 20.6
3 | Cc1cc(N2C(=O)C(=O)/C(=C(/O)c3ccc(F)cc3)C2c2cccc(Br)c2)no1 (stereo unspecified) | -7.98 | 2.37% | -29.1 | > 20.6
4 | Cn1c(OCc2cccnc2)nc2c1c(=O)n(Cc1ccc(Cl)cc1)c(=O)n2C | -16.3 | 22% | -15.9 | > 20.6
5 | CC(NC(=O)NC(N)=O)(C(F)(F)F)C(F)(F)F | 0.637 | -0.043% | -1.84 | > 20.6
6 | COc1ccc(-c2nnc3sc(-c4c(OC)cccc4OC)nn23)cc1 | -13.7 | -15.1% | 6.15 | > 20.6
7 | CCOC(=O)c1[nH]c2ccc(OC)cc2c1NC(=O)CCN1CCCC(C)C1 (stereo unspecified) | -2.35 | -82.5% (active) | 3.31 | > 20.6
8 | CCCCCOC(=O)C(C)c1c(C)[nH]c(=S)[nH]c1=O (stereo unspecified) | 7.28 | 6.16% | -4.24 | > 20.6
9 | CCOC(=O)CCc1c(C)c(C#N)c2nc3ccccc3n2c1-n1ccnc1 | -6.27 | 10% | 14.7 | > 20.6
10 | CCc1nc2c(sc3nc(N4CCOCC4)c4c(c32)CC(C)(C)OC4)c(=O)o1 | 3.92 | -0.695% | -6.95 | > 20.6
11 | CCN(CC)CCOC(=O)C1(c2ccc(OC)c(OC)c2)CCCC1 | 10.4 | -82.2% (active) | 11 | > 20.6
12 | CCC(=O)O[C@@H]1CC(=O)O[C@H](C)CC=CC=C[C@@H](O)[C@H](C)C[C@H](CC=O)[C@H](O[C@H]2O[C@H](C)[C@@H](O[C@H]3C[C@@](C)(O)[C@@H](OC(=O)CC)[C@H](C)O3)[C@H](N(C)C)[C@H]2O)[C@H]1OC | 1.11 | 8.88% | -1.1 | > 20.6
13 | Cc1ccc(-c2nnc(-c3cccc(Br)c3)o2)cc1 | 14.2 | -11.6% | 12.4 | > 20.6
14 | COc1ccc(OC)c(C2/C(=C(/O)c3ccccc3)C(=O)C(=O)N2Cc2ccco2)c1 (stereo unspecified) | -4.43 | 6% | -9.05 | > 20.6
15 | CCCOc1ccc(CSC(CC(=O)O)C(=O)O)cc1 (stereo unspecified) | 4.79 | 13.3% | 6.22 | > 20.6
16 | CC1(C)Cc2c(sc3c2C(=O)N(c2ccccc2)C2=NCCCN23)CO1 | 9.3 | -14.6% | 5.74 | > 20.6
17 | COc1ccc2c(c1)nc(N)n2Cc1ccccc1 | -1.6 | -9.42% | -3.55 | > 20.6
18 | Cc1cc(C)n(-c2nnc(C)n2/N=C/c2ccco2)n1 | 4.26 | -7.08% | 2.31 | > 20.6
19 | CC(=O)OC12CC3CC(C1)C(=NO)C(C3)C2 | 9.34 | 1.23% | 13.8 | > 20.6
20 | CCOc1ccc(-n2c3nc4ccccc4nc3c3c(=O)n(Cc4ccco4)cnc32)cc1 | -1.51 | -9.2% | -2.34 | > 20.6
21 | CNc1nc(C)c(C#N)cc1C(C)=O | -13.3 | -1.5% | -6.02 | > 20.6
22 | CC1CCc2cc(F)cc3c(O)c(C(=O)Nc4cnccn4)c(=O)n1c23 (stereo unspecified) | -8.92 | 19.5% | 11.1 | > 20.6
23 | Cn1c(CSc2ncn[nH]2)nc2ccccc21 | -5.65 | 3.91% | 20.6 | > 20.6
24 | O=C(CCCN1C(=O)c2ccccc2C1=O)N1CCC(c2ccccc2)C1 (stereo unspecified) | -21.8 | 15.7% | 1.3 | > 20.6
25 | Cc1cc(C)cc(-n2c3nc4ccccc4nc3c3c(=O)n(Cc4ccco4)cnc32)c1 | 8.24 | -18.2% | -16.9 | > 20.6

Row | SMILES | activity change, negative = inhibition [1] [%] | activity change, negative = inhibition [2] | activity, negative = inhibition [3] [%] | Potency [4] [µM]
26 | Cn1c(=O)c2c(nc(OCc3cccnc3)n2Cc2ccccc2)n(C)c1=O | -9.82 | -6.31% | -1.88 | > 20.6
27 | O=c1[nH]c(-c2ccccn2)nc2ccccc12 | -2.38 | -10.6% | 13.3 | > 20.6
28 | COCCCn1c2nc3ccccc3nc2c2c(=O)n(CC3CCCO3)cnc21 (stereo unspecified) | 0.107 | -12.4% | -0.209 | > 20.6
29 | CC(=O)N/C(=N/c1nc(C)cc(C)n1)Nc1ccc(NC(C)=O)cc1 | -2.08 | -3.91% | -1.02 | > 20.6
30 | N#CC1(P(=O)(c2ccccc2)c2ccccc2)CC1 | 0.213 | -2.17% | 1.75 | > 20.6
31 | COC(=O)C1=C(C)N=C2SC(C)C(=O)N2C1c1cccc(F)c1 (stereo unspecified) | -23.7 | -3.19% | -1.23 | > 20.6
32 | CCN(CC)CCN1C(=O)C(=O)/C(=C(/O)c2ccc(OC)cc2)C1c1ccco1 (stereo unspecified) | -1.18 | -15.2% | 3.92 | > 20.6
33 | COc1cccc(/C(O)=C2/C(=O)C(=O)N(CCN(C)C)C2c2ccc(Br)cc2)c1 (stereo unspecified) | -1.11 | 20.3% | 0.896 | > 20.6
34 | CCOC(=O)CSc1nc(C)c(C(C)=O)cc1C#N | 8.73 | -3.61% | 6.11 | > 20.6
35 | CN=c1sc2ccccc2n1CC(O)COc1ccccc1 (stereo unspecified) | -17.6 | -17.8% | -0.403 | > 20.6
36 | COc1ccc(/C(O)=C2/C(=O)C(=O)N(c3nc(C)c(C)s3)C2c2ccco2)cc1 (stereo unspecified) | -13.8 | 21.3% | -14.6 | > 20.6
37 | COc1ccccc1C1/C(=C(/O)c2cnn(-c3ccccc3)c2C)C(=O)C(=O)N1CCN(C)C (stereo unspecified) | -7.05 | 1.4% | 2.75 | > 20.6
38 | Cn1c(=O)[nH]c(=O)c2c1nc(N1CCN(c3cccc(Cl)c3)CC1)n2CCCc1ccccc1 | 26.9 | -11.9% | 6.95 | > 20.6
39 | CCCOc1ccc(/C(O)=C2/C(=O)C(=O)N(CCN(C)C)C2c2ccc(OC)c(OC)c2)cc1 (stereo unspecified) | -7.95 | 5.84% | -1.07 | > 20.6
40 | Cn1c[n+](C)cc1/C=N/O | 6.85 | 4.23% | -2.71 | > 20.6
41 | Cc1nn(CC(N)=O)c(=O)c2ccccc12 | 11.8 | 0.254% | 9.04 | > 20.6
42 | COc1ccc(/C(O)=C2/C(=O)C(=O)N(CCCN(C)C)C2c2cccc(Cl)c2)cc1OC (stereo unspecified) | -5.39 | 6.97% | 3.83 | > 20.6
43 | CCCOc1ccc(C2/C(=C(/O)c3ccccc3)C(=O)C(=O)N2CCCN(C)C)cc1OC (stereo unspecified) | 13.7 | 3.58% | 10.3 | > 20.6
44 | O=C(Nc1nccs1)NC(C(F)(F)F)C(F)(F)F | -10.3 | 9.14% | 10.4 | > 20.6
45 | CNC(=O)CCn1nc(-c2ccccc2)c2ccccc2c1=O | 5.34 | -2.43% | 1.15 | > 20.6
46 | c1cc(-c2nnc3sc(C4CCCCC4)nn23)ccn1 | -28.7 | -22.5% | -15.8 | > 20.6
47 | COC(=O)/C=c1/s/c(=C(/C#N)C(=O)N2CCCCC2)n(-c2ccccc2)c1=O | 26 | -25.6% | -5.91 | > 20.6
48 | CC(=O)OCc1c(COC(C)=O)[n+](=O)c2ccccc2n1[O-] | 8.53 | -3.2% | 0.487 | > 20.6
49 | CCN(CC)C(=O)C1CCN(c2ncnc3c2cnn3-c2ccc(C)cc2C)CC1 | -10.6 | 7.48% | -7.04 | > 20.6
